# Laboratory results: PubChem BioAssay (Tox21)
# Calls of active or inactive are those of the source. A call without a number means that no potency is given here. Calls come from the whole dose curve.
# Experiment: G protein-coupled receptor (GPCR) small molecule agonists, calcium flux assay: HEK293 wild type cell line counter screen (AID 1920065)
# Details: HEK293 WT calcium flux, fluorescence, agonist mode; series mostly up to 57.6 µM
# From the text: U.S. Tox21 Program National Center for Advancing Translational Sciences [NCATS] Division of Preclinical Innovation [DPI] U.S. Environmental Protection Agency [EPA] National Institutes of Environmental Health Sciences [NIEHS] National Toxicology Program [NTP] U.S. Food and Drug Administration [FDA] Assay overview: The increased intracellular calcium release that occurred upon G protein-coupled receptor (GPCR) activation led to the frequent use of calcium flux assays to detect GPCR activation. For the purpose of studying and screening compounds that may activate GPCR, receptor-overexpressing models were typically generated using Hek293 wild-type (WT) cells. In order to eliminate the compounds that may have induced calcium release for non-specific activation, a counter-assay utilizing calcium flux on Hek293 WT cells was performed. The data were formulated in order to serve as a control for any calcium flux detection utilizing Hek293 cells with either GPCR overexpression or gene modification. The procurement of Hek293 WT cells from ATCC. Fluorescence intensity can be utilized to determine the activation of the compound in a calcium flux assay. As a counter control, this cell line was utilized to screen the Tox21 10K compound library.
# Assay Protocol Summary: Hek293 cells were dispensed at 1500cells/4uL/well in 1536-well black wall/clear bottom plates using a multidrop dispenser. After the assay plates were incubated at a 37 C/5% CO2 incubator for 18 hours, 4 uL of Calcium Dye Solution was added to each well. The plates were incubated at 37 C for 1 hour. For agonist mode, 23 nL of compounds dissolved in DMSO, positive control (ATP) or DMSO only was transferred to the assay plate by a pin tool station. The fluorescence intensity in the plates was measured using FDSS 7000EX kinetic plate reader with a filter set of Ex/Em=480/540 for 3 min at 1 sec intervals. Each test compound was measured at 15 concentrations and in triplicates.
row,SMILES,Potency
1,CN=C=O,inactive
2,CCC(=O)O[C@@H]1C=C2CCC3C(CCC4(C)C3CC[C@@H]4OC(=O)CC)C2CC1 (stereo not given in full),inactive
3,Nc1ncc([N+](=O)[O-])s1,inactive
4,CCCCCCC#N,inactive
5,c1ccc(-c2ccccc2)cc1,inactive
6,CCCCOC(=O)c1ccccc1C(=O)OCc1ccccc1,inactive
7,COC(=O)c1ccc(CBr)cc1,inactive
8,CCNc1nc(Cl)nc(NCC)n1,inactive
9,O=C1CCCN1,inactive
10,CC(C)CCON=O,inactive
11,CCCCON=O,inactive
12,c1ccc2sc(SNC3CCCCC3)nc2c1,inactive
13,OCCCCO,inactive
14,Cc1cc(N=Nc2ccccc2C)ccc1N,inactive
15,NCc1cccnc1,inactive
16,CCCCCCCCCCOC(=O)c1ccccc1C(=O)OCCCCCCCCCC,inactive
17,CCCCCCCCCCCCOS(=O)(=O)O,inactive
18,CCN(CC)N=O,inactive
19,CCCCCCCCCCCOC(=O)c1ccccc1C(=O)OCCCCCCCCCCC,inactive
20,CC1(C)[C@H](C(=O)O[C@H](C#N)c2cccc(Oc3ccccc3)c2)[C@@H]1/C=C(\Cl)C(F)(F)F,inactive

row,SMILES,Potency
1,O=C(O)CCCOc1ccc(Cl)cc1Cl,inactive
2,CCCCCCCCCBr,inactive
3,OCCCl,inactive
4,CC(C)(c1ccccc1)c1ccc(O)c(C(C)(C)c2ccccc2)c1,inactive
5,CCOC(=O)C(O)(c1ccc(Cl)cc1)c1ccc(Cl)cc1,inactive
6,ClC(Cl)(Cl)Br,inactive
7,COc1ccccc1N,inactive
8,CN(N=O)c1ccccc1,inactive
9,COCC(=O)N(c1c(C)cccc1C)C(C)C(=O)OC (stereo not given),inactive
10,CCCCCCCCn1cc[n+](C)c1,inactive
11,CC(C)=CC1C(C(=O)OCN2C(=O)C3=C(CCCC3)C2=O)C1(C)C (stereo not given),inactive
12,c1ccc(N2CCNCC2)cc1,inactive
13,Cc1cccc(N)c1,inactive
14,Cc1ccccc1CCl,inactive
15,CCCCC(C#N)(Cn1cncn1)c1ccc(Cl)cc1 (stereo not given),inactive
16,O=NN1CCCC1,inactive
17,CCOS(=O)(=O)OCC,inactive
18,O=C(O)C(Cl)(Cl)Br,inactive
19,CCNc1nc(NC(C)C)nc(OC)n1,inactive
20,O=[N+]([O-])CCO,inactive
